An excerpt weighted towards active compounds, which were near 2.9% of everything screened.
Cardio protect: protects H9c2 cardiomyocytes from peroxide injury; H2O2 injury protection, ATPLite, 2 h; protection from H2O2 cell death, % at 20 µM; AID 588492; 0.63% of 360,000 active;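 active means compounds giving at least 50% protection of heart cells from peroxide-induced death in the single-dose screen, raw or plate-pattern-corrected value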
ABHD5-PLIN5 inh: ABHD5-PLIN5 protein interaction inhibition; Q00G26+Q8WTS1; Split G. princeps luciferase complementation, luminescence, 4 h; inhibition, % at 4 µM; 0.78% of 360,000 active; AID 602281;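 active means inhibition above the mean inhibition across every tested compound plus 3 SD, cut at about 22% in these data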
Myeloid diff MLP: promotes myeloid progenitor differentiation | ER-HoxA9 myeloid progenitors, lysozyme-GFP differentiation, flow cytometry | calls only at 10 µM | 1% of 360,000 active | AID 624256;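 active means normalized GFP-positive differentiation at or above the plate's own cutoff, the solvent-only control mean plus 3 SD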;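 further: cells exposed to compound for four days before flow analysis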
HGIII-sPLA2 inh: Blocks human group III sPLA2 activity | 0.56% of 370,000 active | inhibition, % at 12.2 µM | QFRET BODIPY PC-A2 liposome hydrolysis, fluorescence | Q9NZ20;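 active means inhibition above mean plus 3 SD of compounds lying within the high and low control bounds, cut at about 19% in these data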
Target sequence (Q9NZ20 whole entry, looked up): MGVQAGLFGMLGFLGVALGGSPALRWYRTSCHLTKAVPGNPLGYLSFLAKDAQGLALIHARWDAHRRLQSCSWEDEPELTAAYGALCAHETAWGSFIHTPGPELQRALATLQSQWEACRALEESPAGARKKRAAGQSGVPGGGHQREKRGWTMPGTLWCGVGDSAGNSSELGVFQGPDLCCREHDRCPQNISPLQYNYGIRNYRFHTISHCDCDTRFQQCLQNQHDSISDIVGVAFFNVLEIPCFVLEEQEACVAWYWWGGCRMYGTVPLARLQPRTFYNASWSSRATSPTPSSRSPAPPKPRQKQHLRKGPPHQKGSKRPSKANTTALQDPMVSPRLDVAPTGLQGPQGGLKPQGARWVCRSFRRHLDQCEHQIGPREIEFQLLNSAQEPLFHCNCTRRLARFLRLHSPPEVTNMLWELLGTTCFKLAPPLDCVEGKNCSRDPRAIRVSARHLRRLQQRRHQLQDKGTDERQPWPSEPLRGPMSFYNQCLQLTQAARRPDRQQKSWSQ
DAGLB inhibitor: diacylglycerol lipase beta (human) inhibition | Q8NCG7 | HEK293T DAGLB membrane lysate, EnzChek fluorogenic substrate | inhibition, % at 5.17 µM | 0.059% of 340,000 active | AID 504411; in the data active means inhibition above about 34%
Rtt109 Vps75: blocks Candida albicans Rtt109/Vps75 acetyltransferase activity. Q5AAJ8. purified Rtt109/Vps75, ThioGlo CoA-SH fluorescence, 4 h. inhibition, % at 34.9 µM. 0.16% of 330,000 active. AID 540336;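 active means inhibition of at least 50% in every replicate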
hGIII sPLA2 conf: human GIII-sPLA2 inhibition, confirmation | inhibition, % at 12.2 µM | 34% of 2,000 active | recombinant hGIII-sPLA2, BODIPY PC-A2 QFRET fluorescence | shares compounds with HGIII-sPLA2 inh;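 active means mean inhibition across triplicates above the hit cutoff set in the earlier primary screen, cut at about 19% in these data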
535nm interf: optically interferes with 535nm fluorescence in sPLA2 counter-screen; shares compounds with HGIII-sPLA2 inh; BODIPY FL product fluorescence interference, QFRET; inhibition, % at 12.2 µM; 8.5% of 2,000 active;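 active means average inhibition above the solvent-only control mean plus 3 SD, cut at about 6% in these data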
BODIPY interf DR: 535nm optical interference dose response, HGIII-sPLA2 counter-screen | AID 743455 | BODIPY FL product fluorescence interference, cell-free | 240 tested, under 10 active | IC50, µM | shares compounds with HGIII-sPLA2 inh;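 active means IC50 at or below 10 µM; inactive means IC50 above 10 µM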
Numbers stand for hits; . = inactive; ? = inconclusive; / = no result given; + = active, no number.

SMILES | Cardio protect | ABHD5-PLIN5 inh | Myeloid diff MLP | HGIII-sPLA2 inh | DAGLB inhibitor | Rtt109 Vps75 | hGIII sPLA2 conf | 535nm interf | others
Cc1ccc(C)c(N2CCN(CC3CCCCC3)CC2)c1 | . | . | . | 21 | . | . | . | .
O=C(NNC(=O)c1ccc2ccccc2c1O)NC1CCCCC1 | . | . | . | 26 | . | . | . | .
CSc1nc(N)c(C#N)c(-c2ccc(Cl)cc2)c1C#N | . | . | . | 22 | . | . | 24 | .
CCOc1ccc(C(=O)NC(=S)Nc2ncccc2C)cc1[N+](=O)[O-] | . | . | . | 20 | . | . | . | .
Cn1c(=O)c([N+](=O)[O-])c(NCCCn2ccnc2)c2ccccc21 | . | . | . | . | . | . | / | /
COc1ccccc1N1CCN(c2ccc([N+](=O)[O-])cc2Cl)CC1 | . | . | . | 20 | . | . | . | .
COc1ccc(NC(=O)N2CCCCC2c2cccnc2)cc1 (stereo unspecified) | . | . | . | 22 | . | . | . | .
N#Cc1c(N)nc(SCc2ccccc2)c(C#N)c1-c1ccco1 | . | . | . | . | . | . | / | /
Cc1ccc(C)c(OCc2n[nH]c(=S)o2)c1 | . | . | . | 24 | . | . | . | .
C=CCn1c(O)c(C2=c3ccccc3=NC2=O)s/c1=N/c1nccs1 | . | . | . | . | . | . | / | /
O=C(Nc1ccccc1-c1ccccc1)C1CCCC1 | . | . | . | 20 | . | . | . | .
CCCCOc1ccc(-c2c(C#N)c(N)nc(SCC(N)=O)c2C#N)cc1 | . | . | . | 46 | . | . | . | .
Cc1ccsc1/C=N/NC(=O)Nc1ccccc1 | . | . | . | . | . | . | / | /
CC1(C)CC(=O)C/C(=N\NC(=O)Cc2ccccc2)C1 | . | . | . | . | . | . | / | /
COc1cccc(OC)c1C(=O)NCCc1ccccc1 | . | . | . | 21 | . | . | . | .
O=C(CN1CCCCC1)Nc1nc(-c2ccc(Cl)cc2)cs1 | . | . | . | . | . | . | / | /
O=C(NNc1nc(-c2ccc(F)cc2)cs1)c1ccccc1 | . | . | . | 29 | . | . | 40 | 8.1
COc1ccc(-n2cnc3cc([N+](=O)[O-])ccc32)cc1 | . | . | . | . | . | . | / | /
CC(C)OCCCN(C)C1CCN(S(=O)(=O)c2csc(C(N)=O)c2)CC1 | . | . | . | . | . | . | / | /
CCOC1(c2ccccc2)OC(=O)c2ccccc21 (stereo unspecified) | . | . | . | 22 | . | . | . | .
CSCC[C@H](NC(=O)OC(C)(C)C)C(=O)N1CCC(C(=O)N[C@@H](Cc2c[nH]c3ccccc23)C(=O)O)CC1 | . | . | . | . | . | . | / | /
Cc1cc(C)c2nc(NNC(=O)c3ccc(S(=O)(=O)N4CCCCC4)cc3)sc2c1 | . | . | . | 46 | . | . | 53 | . | BODIPY interf DR=.
COc1cc2c(cc1OC)C(=O)N1[C@H]3c4ccccc4OC[C@@H]3[C@H](c3ccccc3)[C@]1(C)C(=O)N2 | . | . | . | . | . | . | / | /
Cc1ccc(C(=O)NNC(=O)c2ccc(S(=O)(=O)N3CCCCC3)cc2)cc1 | . | . | . | . | . | . | / | /
CCCCCCN1CCN(C2CN(Cc3cn(CCCC(=O)OC)nn3)S(=O)(=O)C2)CC1 (stereo unspecified) | / | . | . | 21 | / | / | . | .
SMILES | Cardio protect | ABHD5-PLIN5 inh | Myeloid diff MLP | HGIII-sPLA2 inh | DAGLB inhibitor | Rtt109 Vps75 | hGIII sPLA2 conf | 535nm interf | others
Cc1ccc(C(=O)NC(=S)NNC(=O)c2ccccc2O)cc1 | . | . | . | 32 | . | . | 37 | . | BODIPY interf DR=.
Cn1c(CNC(=O)CNS(=O)(=O)c2ccccc2)cc(=O)n(C)c1=O | . | . | . | . | . | . | / | /
COc1cccc(CC(=O)OCC(=O)N(C)CC(=O)Nc2ccc(Cl)c(C(F)(F)F)c2)c1 | . | . | . | . | . | . | / | /
O=C(C[C@H]1C[C@H]2c3cc(NC(=O)CC4CC4)ccc3O[C@H]2[C@H](CO)O1)NCc1ccccc1F | . | . | . | . | . | / | / | /
O=C1NC(=S)N(C(=O)c2ccc(F)cc2)/C1=C/c1cccnc1 | . | . | . | 20 | / | / | . | .
CN(CCC#N)C(=O)COC(=O)/C=C/c1cccs1 | . | . | . | 20 | . | . | . | .
CCOC(=O)C1CCN(c2nc(C)cc(C)c2C#N)CC1 | . | . | . | . | . | . | / | /
Cc1ccc(C(=O)NC(=S)NNC(=O)c2ccccc2)cc1 | . | . | . | 24 | . | . | 40 | . | BODIPY interf DR=.
Cc1cc(C)nc(SCc2ccc(C(=O)N/N=C/c3cccc(O)c3O)cc2)n1 | . | . | ? | 26 | . | . | 38 | . | BODIPY interf DR=.
CCN(CC)CCN1CCn2c3c(c4cc(C)ccc42)CCCC31 (stereo unspecified) | . | . | . | 23 | . | / | . | .
CCNC(=S)NNC(=O)c1cccc(Br)c1 | . | . | . | 22 | . | . | 33 | .
O=C(Cc1cccs1)NNC(=S)NCc1ccc(Cl)cc1 | . | . | . | 19 | . | . | 45 | . | BODIPY interf DR=.
CC(=O)NNc1nc(-c2ccccc2)cs1 | . | . | . | . | . | . | / | /
Cc1ccc2c(c1)c1c3n2CCNC3CCC1 (stereo unspecified) | . | . | . | 27 | . | . | 32 | . | BODIPY interf DR=.
COc1cccc(NC(=S)NCc2ccc3c(c2)cc(C)n3C)c1 | . | . | . | . | . | / | / | /
N#C/C(=C/c1ccccc1)c1nn(CCO)c(N)c1C#N | . | . | . | . | . | . | / | /
CCOc1cc(S(=O)(=O)Nc2ccc(Cl)cn2)ccc1Cl | . | . | . | . | . | . | / | /
N=C1C(c2nc3ccccc3s2)=C(O)CN1NC(=O)c1c[nH]c2ccccc12 | . | . | . | . | . | . | / | /
Cc1cccc(C(=O)NNC(=S)NC(=O)c2ccccc2)c1 | . | . | . | 23 | . | . | 36 | . | BODIPY interf DR=.
O=C(CCl)NNC(=O)c1c(O)c2ccccc2[nH]c1=O | . | . | + | 23 | . | . | . | .
COc1ccc(NC(=O)c2cc(-c3cc(C)ccc3O)n[nH]2)cc1Cl | . | . | . | 20 | . | . | . | .
CC(C)(C)c1csc(NNC(=O)c2ccc(Br)cc2)n1 | 55 | . | . | 47 | . | . | 49 | . | BODIPY interf DR=.
NNC(=O)c1nc[nH]c1C(=O)Nc1ccccc1 | . | . | . | 27 | . | . | . | .
COC(=O)c1cnn(-c2ccc(Cl)cc2)c1/C=N/NC(N)=S | . | . | . | 25 | . | . | . | .

Compound activity: PubChem, several laboratories
